# Assay outcomes as filed in PubChem BioAssay.
# G9a inh = qHTS Assay for Inhibitors of Histone Lysine Methyltransferase G9a; G9a H3K9 monomethylation, AlphaScreen, 2 h; Histone-lysine N-methyltransferase EHMT2 (Homo sapiens), Q96KQ7; hit rate 8.8% among 350,000; Potency, µM (titrated, usually from 102 µM), inactives show at the highest dose activity, negative = inhibition, usual class: inhibitors; also: % is scaled to controls: 0 for no effect and ±100 for the full control effect; nearly all actives have a fitted effect of over 75% in size
#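 AlphaScreen detection with an anti-monomethyl H3K9 antibody quantified product after a 2 h room-temperature reaction containing 500 nM biotinylated H3K9 peptide, 20 µM SAM and 20 nM enzyme, which had been preincubated 15 min with compound.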
# JMJD2A Tudor inh = qHTS Assay for Inhibitors of JMJD2A-Tudor Domain. Potency, µM (top dose mostly 114 µM), for the others: at the highest dose activity change, negative = inhibition, hits mostly inhibitors. AlphaScreen JMJD2A-Tudor / H3K4me3 peptide binding. hit rate 4.4% among 390,000. AID 504339, 2011; also: % is scaled to controls: 0 for no effect and ±100 for the full control effect; nearly all actives have a fitted effect of over 50% in size
# L3MBTL1 inh = qHTS Assay for the Inhibitors of L3MBTL1; AlphaScreen L3MBTL1–H3K9me1 peptide binding; Potency, µM (titrated, usually from 57.1 µM), inactives show top-dose activity, negative = inhibition, actives largely listed as inhibitors; hit rate 0.66% among 230,000; AID 485360, 2010; also: % is scaled to controls: 0 for no effect and ±100 for the full control effect; nearly all actives have a fitted effect of over 60% in size
#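 L3MBTL1 50 nM + b-AHA-H3(1-15)K9me1 75 nM, 30 min RT; compound added, 30 min RT; streptavidin donor/Ni-chelate acceptor beads 10 ug/mL each final, 30 min RT dark; AlphaScreen read.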
# GLS inh = qHTS for Inhibitors of Glutaminase (GLS). Glutaminase kidney isoform, mitochondrial (Homo sapiens), O94925. GLS enzymatic activity, qHTS titration. Potency, µM (series often up to 45.5 µM), inactives show top-dose activity change, negative = inhibition, hits mostly inhibitors. hit rate 0.21% among 410,000; also: % is scaled to controls: 0 for no effect and ±100 for the full control effect
# Target sequence (O94925 whole entry, looked up, canonical isoform): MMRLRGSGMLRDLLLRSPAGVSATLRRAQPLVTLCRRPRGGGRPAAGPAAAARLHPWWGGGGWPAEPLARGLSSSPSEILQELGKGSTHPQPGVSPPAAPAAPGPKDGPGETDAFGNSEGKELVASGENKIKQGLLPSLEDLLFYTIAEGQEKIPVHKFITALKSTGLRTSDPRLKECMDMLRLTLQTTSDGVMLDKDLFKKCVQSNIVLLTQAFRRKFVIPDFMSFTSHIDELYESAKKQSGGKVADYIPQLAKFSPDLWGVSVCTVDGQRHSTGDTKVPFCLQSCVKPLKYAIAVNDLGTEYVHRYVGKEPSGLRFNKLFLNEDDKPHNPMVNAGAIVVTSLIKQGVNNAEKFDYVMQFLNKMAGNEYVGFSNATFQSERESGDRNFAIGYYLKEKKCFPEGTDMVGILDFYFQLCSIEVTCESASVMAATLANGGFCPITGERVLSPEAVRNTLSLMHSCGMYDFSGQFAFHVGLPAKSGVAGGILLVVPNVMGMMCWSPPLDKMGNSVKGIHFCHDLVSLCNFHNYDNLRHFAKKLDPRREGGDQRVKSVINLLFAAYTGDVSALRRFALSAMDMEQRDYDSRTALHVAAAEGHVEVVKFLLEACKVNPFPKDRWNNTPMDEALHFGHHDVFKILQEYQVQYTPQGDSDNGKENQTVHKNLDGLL
#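 Two-point fluorescence kinetic (t0, 30 min RT) for hKGA; glutamate detected via glutamate oxidase–HRP–Amplex Red. Substrate: 1 mM L-glutamine solution; buffer 45 mM KH2PO4, pH 8.2.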
# HP1b chromo inh = HTS for Inhibitors of HP1-beta Chromodomain Interactions with Methylated Histone Tails. hit rate 0.56% among 390,000. AlphaScreen HP1-beta / biotin-H3K9me3 peptide binding. AID 540317, 2011. Potency, µM (doses to about 114 µM), without a hit: at the top dose activity change, negative = inhibition, hits mostly inhibitors. Chromobox protein homolog 1 (Homo sapiens), P83916; also: nearly all actives have a fitted effect of over 70% in size
#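 AlphaScreen: HP1-beta (50 nM) preformed 30 min with biotin-H3(1-18)K9me3 peptide (50 nM) in PBS pH 7.4, 0.01% Tween-20. Compound added for 30 min at RT, then streptavidin donor/nickel chelate acceptor beads (10 ug/mL) for 30 min.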
# BAZ2B inh = qHTS Assay for Inhibitors of BAZ2B | AlphaScreen BAZ2B-H3K14Ac peptide displacement | Potency, µM (series often up to 114 µM), for the others: top-dose activity change, negative = inhibition, usual class: inhibitors | hit rate 4.4% among 360,000 | AID 504333, 2011; also: % is scaled to controls: 0 for no effect and ±100 for the full control effect; nearly all actives have a fitted effect of over 60% in size
#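 Compounds, titrated to a top concentration of 110 uM, were incubated 30 min at room temperature with preformed BAZ2B/acetyl-K14 H3 peptide complex (50 nM each). Proximity signal was measured by AlphaScreen after 20 min with beads.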
# The depositor's hits bear a star; ? = inconclusive; nt = no result shown; ! = a repeat was not active; [ ] = another dose, or the depositor's remark. The list is not random: actives were taken first. Their share in the collection is about 10%. Calls follow the shape of the dose curve; as a rule, active = well fitted curve in the direction sought with a large enough effect; inconclusive = small, poorly fitted or top-dose-only effect, or another doubt; inactive = no such curve, though single readings can be large; an effect the other way counts as inactive or inconclusive. Potency is read from the fitted curve at half-maximal effect.
SMILES,G9a inh,JMJD2A Tudor inh,L3MBTL1 inh,GLS inh,HP1b chromo inh,BAZ2B inh
CCCCN(CCCC)CCNC(=O)c1cc(=O)[nH]c2ccc(S(=O)(=O)N3CCCCCC3)cc12,3%[59 µM],-13%,nt,1%,28%,-5%
Cc1ccc(C(=O)N/N=C/c2cccc(OC(=O)/C=C/c3ccco3)c2)cn1,45µM*,-4%[11.4 µM],32µM*,13%,?,50µM*
Cc1ccc(Sc2ncccc2[N+](=O)[O-])cc1,?,45µM*,nt,-10%,?,?
Cc1cc(C)cc(N=C2SC(CC(=O)Nc3ccccc3)C(=O)N2CCN2CCOCC2)c1 (stereo unspecified),50µM*,?,-16%,-16%,1%,?
S=c1[nH]nc(COc2ccc3ccccc3c2)o1,0.89µM*,-23%,3%,41%,-15%,-34%
O=CN1CCN(C(=S)NC(=O)c2ccc(Cl)cc2)CC1,45µM*,1%,nt,16%,53%,-15%
Cc1cc(CC(=O)O)c2oc(-c3ccoc3)cc(=O)c2c1,nt,89µM*,nt,?,-20%,nt
Cc1cc(C)cc(NC(=O)Cn2c(C(F)(F)F)nc3ccccc32)c1,6%[59 µM],7%,nt,0%,27%,1%
Cc1cc(C(=O)O)ccc1-c1ccc(/C=C2\SC(=O)N(CC(=O)Nc3ccc4c(c3)OCO4)C2=O)o1,-1%[0.501 µM],nt,nt,nt,nt,18µM*
COCCn1c(SCCN2CCCCC2)nc2ccccc2c1=O,?,2.2µM*,-8%,9%,?,?
Cc1ccc(-c2nnc(SCC(=O)N3CCCc4ccccc43)o2)cc1,-4%[59 µM],-4%,nt,-8%,15%,1%
Cn1c(=O)c(=O)n(C)c2cc(N3CCCC3)c(NS(=O)(=O)c3ccc(F)cc3)cc21,40µM*,-24%,nt,-14%,50%,-17%[57.1 µM]
COc1ccc(OC)c(S(=O)(=O)Nc2cc3c(cc2N2CCCC2)n(C)c(=O)c(=O)n3C)c1,10µM*,32µM*,nt,?,7%,50µM*
CCOC(=O)c1cc(N)cc([N+](=O)[O-])c1,?,5%,-1%,-4%,35%,-33%
Nc1ccn(-c2ncc(C(F)(F)F)cc2Cl)c(=O)n1,25%[12.7 µM],4%[57.1 µM],6%,3%,42%,-17%
OC(COc1ccc(C2C=CCC2)cc1)CN1CCCCC1 (stereo unspecified),40µM*,-29%,-4%,-2%,-19%,-4%
CC1=C(C(=O)Nc2ccccc2)C(c2ccncc2)n2nc(SCc3ccccc3)nc2N1 (stereo unspecified),-4%[59 µM],-10%,nt,1%,23%,?
COc1cccc(C(=O)N(Cc2nc(-c3ccc(Cl)cc3)no2)C(C)C)c1OC,-6%[59 µM],-8%,nt,1%,25%,-15%
CCOc1ccc(-n2c(SCC(=O)N3CCC(C)CC3)nc3c([nH]c4ccccc43)c2=O)cc1,5%[59 µM],0%,nt,2%,11%[57 µM],-1%
CCOc1cc(CNn2cnnc2)cc(Cl)c1OCC(=O)NC(C)(C)C,17%,-4%,?,-1%,34%,-32%
Cn1cc(P(=S)(N2CCOCC2)N2CCOCC2)cc1P(=O)(N1CCOCC1)N1CCOCC1,10µM*,?,5%,13%,?,-3%
COc1ccc(NC(=O)CN(C)C(=O)c2ccc(N3CCCCC3)c([N+](=O)[O-])c2)cc1,50µM*,-34%,-18%,10%,-18%,?
Cc1ccc(NC(=S)N/N=C/c2ccc(Cl)c([N+](=O)[O-])c2)cc1,27%[59 µM],-17%,nt,9%,28%,7%
COc1ccc2ccccc2c1CNC(=O)CC1C(=O)NCCN1CC(C)C (stereo unspecified),45µM*,-20%,-1%,1%,16%[57 µM],-8%
COC(=O)c1ccc(NC(=O)Cn2ccn3nc(-c4ccc(OC)cc4)cc3c2=O)cc1,7%[12.7 µM],2%,nt,1%,32%,-2%
SMILES,G9a inh,JMJD2A Tudor inh,L3MBTL1 inh,GLS inh,HP1b chromo inh,BAZ2B inh
Cc1cccc(NC2=NCC(=O)N2Cc2ccccc2)c1,?,-20%,-6%,-21%,62%,-7%
CCOc1ccc(CNC(=O)CCS(=O)(=O)c2cc3c(cc2Cl)NC(=O)CO3)cc1OC,4%[59 µM],5%,nt,-3%,47%,3%
COc1ccc(OC)c(CNC(=O)c2ccc(C)c(NC(=O)c3nsc4ccccc34)c2)c1,-22%[59 µM],-16%,nt,-4%,20%[57 µM],2%
c1ccc2c(OCCCCN3CCOCC3)cccc2c1,nt,3.5µM*,-5%,5%,?,50µM*
O=C(Nc1nccs1)C(Br)C(Br)c1ccccc1 (stereo unspecified),3.5µM*,-30%,nt,-15%,14%,-2%
COC(=O)C1=C(C)N(c2ccccc2)C(=S)NC1c1ccccc1C(F)(F)F (stereo unspecified),50µM*,?,?,15%,18%,?
CC(=O)OCC(NC(=O)C(CCCCNC(=O)OCc1ccccc1)NC(=O)OC(C)(C)C)C1OC(n2ccc(=O)[nH]c2=O)C(OC(C)=O)C1OC(C)=O (stereo unspecified),nt,-14%,nt,nt,27%,nt
Cc1cccc(Nc2cc(C)c3c(O)cccc3n2)c1C,50µM*,45µM*,-10%,40%,-3%,40µM*
Cc1ccc(C)c(-n2cc(-c3ccccc3)nc2SCC(=O)Nc2ccccc2)c1,?,?,nt,-1%,-15%,?
COc1cccc(-c2cc(C(=O)Nc3cc(OC)c(OC)c(OC)c3)on2)c1,-40%[59 µM],?,nt,-16%,1%,-34%
O=C1NC2(CCCCC2)C(=O)N1/N=C/c1ccc(O)cc1O,4µM*,-15%[11.4 µM],nt,20%,-18%,?
CN(C)c1ccc(C(CNC(=O)c2c(F)cccc2Cl)N2CCOCC2)cc1 (stereo unspecified),-38%[59 µM],-18%,nt,25%,4%,-19%
CC(C)(C)CC(=O)Nc1nnc2n1CCS2,38%[59 µM],-8%,nt,-8%,14%[57 µM],-4%
CCOC(=O)CCCc1sc(N)nc1-c1[nH]c(=O)[nH]c1C,4.5µM*,2.2µM*,-91%,8%,?,6.3µM*
Cc1nn(C)c(Oc2cccc(C(F)(F)F)c2)c1C#N,9%,2%,5%,?,47%,0%
Cn1cccc1CC(=O)N/N=C\c1ccccc1,-43%,-19%,-12%,8%,7%,-31%
